The panel holds about 83,000 compounds, 20% with a hit somewhere; the sample as a whole holds those more often.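 In brief: 96-well plates, 48 h treatment, single concentration, percent growth endpoint.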 Unmarked numbers belong to inactive results. The source made the active and inactive calls. How the source made its calls: active means growth percent below 10; inactive means the rest.

The test system of the assay is SW-620 colon. Description: NCI-60 one-dose screen, 48 h (100 = growth as untreated, 0 = no growth, -100 = all killed). The conditions noted are these: 10 µM unless noted.
On to `N#Cc1nc(-c2ccccc2)oc1S(=O)(=O)N1CCCCC1`, for which the growth is -12.8% (active).
The figure for `COc1ccc(-c2nn3c(-c4ccccc4F)nnc3s2)cc1` is 34.4%.
As to `COc1cc(OC)c(C2C(Cl)C(=O)N2Nc2ncnc3ccccc23)cc1OC` (stereo not drawn), the growth is 108%.
Regarding `O=C(CSc1nc2sc3c(c2c(=O)n1-c1ccc(Cl)cc1)CCCC3)N/N=C/c1ccc(F)cc1`, the growth is 61.9%.
For the molecule `Nc1ncc(-c2ccc3ncnc(N4CCc5cc(F)c(Cl)cc54)c3c2)cc1CO`, the growth was 11.1%.
For `CN(C)CCCOc1c2ccc(Cl)cc2nc2c1oc1ccc(Cl)cc12`, the growth was -82.9% (active).
Take `NS(=O)(=O)c1ccc(Nc2nc(SCC(=O)c3ccc(Cl)cc3)nc3ccccc23)cc1`: the growth is 93.3%.
The figure for `N#Cc1nc(-c2ccccc2)oc1N1CC[C@@H](CO)C1` is 99%; for `CC(C)(C)Nc1nc2c(OCCc3ccccc3)cccn2c1-c1ccc(O)cc1` it is 69%; for `N#Cc1c(-c2ccc(Cl)cc2)nc(SCc2ccc(F)cc2)nc1N1CCNCC1` it is -80.2% (active).
Regarding `Fc1ccc(-c2cc3nc(C(Cl)Cl)nc(-c4ccccc4)n3n2)cc1`, the growth was -50.2% (active).
The figure for `COc1cc(/C=C/C(=O)c2ccccc2)ccc1Oc1nc(NCCO)nc(N2CCOCC2)n1` is 60.9%.
`O=C(N/N=C/c1ccc[nH]1)c1[nH]c2ccc(Br)cc2c1-c1ccccc1`: the growth is 22.8%.
As to `CN(C)c1ccc(/C=C2\Cc3c(F)ccc(Br)c3C2=O)cc1`, the growth is 89.9%.
As to `CC(C)(C)Nc1nc2c(OCCc3ccccc3)cccn2c1-c1cccc(F)c1`, the growth was 9.7% (active).
For `OC1CCN(CCCOc2c3ccc(Cl)cc3nc3c2oc2ccc(Cl)cc23)CC1`, the growth was -82.6% (active).
Turning to `Fc1ccc(-c2cc3nc(C(Cl)Cl)nc(-c4ccc(Cl)cc4)n3n2)cc1`, the growth is -13.1% (active).
On to `COC(=O)C(Cc1ccccc1)NS(=O)(=O)/N=C1\NC(=O)NC1=C(Cl)Cl` (stereo not drawn), for which the growth is 98.9%.
The figure for `Nc1cc(-c2c[nH]c3ccccc23)nc2cc(-c3c[nH]c4ccccc34)nn12` is -25.1% (active); for `O=C(N/N=C/c1ccco1)c1[nH]c2ccc(Br)cc2c1-c1ccccc1` it is 24.8%; for `OC1CCN(CCCOc2c3ccccc3nc3c2oc2ccc(Cl)cc23)CC1` it is 2.39% (active).
The figure for `CN(C)CCCOc1c2ccc(Cl)cc2nc2c1oc1ccccc12` is 9.59% (active); for `Cc1[nH]nc2ncc(C#Cc3cncc(C(=O)Nc4ccc(CN5CCN(C)CC5)c(C(F)(F)F)c4)c3)cc12` it is 4.05% (active); for `Cc1sc2c(c1C)c(=O)nc1c(-c3nc(-c4ccc(F)cc4)no3)n[nH]n12` it is 111%.
The value for `C#Cc1nc(C2=C(C)C(O)/C(=N/O)C2)cs1` (stereo not drawn) was 123%; that for `Cc1ccc(C(=O)Nc2cccc(C(F)(F)F)c2)cc1Nc1nc(-c2cnccn2)nc2c1cnn2C` was 58.4%; that for `CN1CCc2c(sc3ncnc(N/N=C/c4ccc(Cl)c(Cl)c4)c23)C1` was -68.4% (active).
Turning to `CC(=O)Nc1cc(F)cc(-c2ccc3[nH]cc(-c4ccccc4)c3n2)c1`, the growth was -56.2% (active).
The figure for `CS(=O)(=O)c1ccc(-n2cc(/C=C/C(=O)c3ccc(NC(=O)CO[N+](=O)[O-])cc3)c(-c3ccc(Cl)cc3)n2)cc1` is 114%; for `CC(C)(C)Nc1nc2c(OCCc3ccccc3)cccn2c1-c1ccc(Cl)cc1` it is 41%; for `N#Cc1nc(-c2ccccc2)oc1S(=O)(=O)N1CCN(CCc2ccccn2)CC1` it is -24.2% (active).
The value for `C#Cc1nc(C2=C(C)C(OC(=O)CCC(=O)O)CC2)cs1` (stereo not drawn) was 113%.
As for `O=C(NNc1nc2cc(F)ccc2n2c(CN3CC4(COC4)C3)ccc12)c1cnccn1`, the growth was 27.1%.
In the case of `Cc1cccc(/C=C/c2nn3c(-c4ccco4)nnc3s2)c1`, the growth was 101%.
The figure for `CCN1C(=S)N(CC)C2C1N=C(SC)N2/N=C/C=C/c1ccccc1[N+](=O)[O-]` (stereo not drawn) is 99.4%.
The figure for `Nc1cc(-c2c[nH]c3ccc(F)cc23)nc2cc(-c3c[nH]c4ccc(F)cc34)nn12` is 4.64% (active).
The figure for `Clc1ccc(Cc2nnc3sc(-c4cccnc4)nn23)cc1` is 99.1%; for `NS(=O)(=O)c1cccc(Nc2nc(SCC(=O)c3ccc(Br)cc3)nc3ccccc23)c1` it is 63.7%.

The values are drawn from PubChem BioAssay (NCI).
